Screening data deposited in PubChem by National Center for Advancing Translational Sciences (NCATS).
TDP1 cell noCPT: qHTS for Inhibitors of human tyrosyl-DNA phosphodiesterase 1 (TDP1): qHTS in cells in absence of CPT | Potency, µM (series often up to 46.2 µM), for the others: top-dose activity change, negative = growth inhibition, most hits filed as inhibitors | hit rate 15% among 420,000 | DT40 Tdp1-/- hTDP1 cells, no CPT, ATP luminescence, 48 h | AID 686978, 2013; note: potency is the fitted concentration of half-maximal effect; nearly all actives have a fitted effect of over 55% in size
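No-CPT arm: Tdp1-/-;hTDP1 DT40 cells (400/well) plus compounds, incubated ≥48 hr at 37 °C. Readout CellTiter-Glo luminescence.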
HT1080 IDH1KD tx: toxicity to HT-1080 IDH1 knockdown cells (counter line); HT-1080 IDH1 knockdown viability, ATP luminescence, 48 h; Potency, µM (top dose mostly 46.1 µM), inactives show at the highest dose activity, negative = toxicity, usual class: cytotoxic; hit rate 2% among 360,000; AID 686971;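 note: potency is the fitted concentration of half-maximal effect; 0% = DMSO wells and -100% = cell-free medium wells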
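Cytotoxicity counter-line: IDH1KD HT-1080, 48 h, CellTiter-Glo. Curves classed by r2, magnitude and activity.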
IL-1B inflam inh: inhibitors of inflammasome signaling (IL-1 beta secretion); THP-1 LPS/ATP IL-1B secretion, AlphaLISA, 16 h; active compounds read low; activity change, % at 57.5 µM; hit rate 4.7% among 360,000; AID 743279; in the data active = activity change below about -50%; inconclusive = mostly about -30% to -49%
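Secreted IL-1B measured by AlphaLISA bead assay after 16 h compound exposure of THP-1 cells; compounds (final up to 57.5 uM) added 1 h before LPS (250 ng/mL) and ATP (1.25 mM) stimulation; lower signal means less secretion.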
DT40 TDP1 CPT: DT40-hTDP1 cell growth loss with CPT; chicken DT40 Tdp1-/-;hTDP1 cells + 20 nM CPT, ATP luminescence, 48 h; Potency, µM (titrated, usually from 46.2 µM), for the others: at the top dose activity change, negative = growth inhibition, most hits filed as inhibitors; hit rate 12% among 420,000; AID 686979; note: potency is the fitted concentration of half-maximal effect; nearly all actives have a fitted effect of over 55% in size
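Chicken DT40 Tdp1-/- cells complemented with human TDP1, 400 cells/well, exposed to compounds plus 20 nM camptothecin for at least 48 h at 37 C; viability read as ATP content by CellTiter-Glo luminescence.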
HT1080NT lethal: kills 2HG-producing HT-1080-NT fibrosarcoma cells | HT-1080-NT fibrosarcoma viability, CellTiter-Glo ATP luminescence, 48 h | Potency, µM (top dose mostly 46.1 µM), inactives show at the top dose activity, negative = less viability, usual class: cytotoxic | hit rate 1.6% among 360,000 | AID 686970;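 note: NT is the 2HG producing partner of a matched IDH1 knockdown line; potency is the fitted concentration of half-maximal effect; 0% = DMSO-treated cells and -100% = media-only wells without cells; nearly all actives have a fitted effect of over 55% in size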
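Viability by CellTiter-Glo luminescence after 48 h compound exposure at 37C of HT-1080-NT cells (750/well, RPMI, 5% FBS). % activity scaled between DMSO wells and medium-only wells, then curve-fitted and categorized by curve class.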
An asterisk follows results filed as active; u = inconclusive; x = not tested or not shown; [ ] = another dose, or the depositor's remark. Only some compounds are listed: those with a hit (about 19% of all), similar ones and a draw of the others. Unless noted, calls come from the whole dose curve; as a rule, active = well fitted curve in the direction sought with a large enough effect; inconclusive = small, poorly fitted or top-dose-only effect, or another doubt; inactive = no such curve, though single readings can be large; an effect the other way counts as inactive or inconclusive. Unless noted, % is set by controls: 0 for no effect and ±100 for the full control effect.

SMILES | TDP1 cell noCPT | HT1080 IDH1KD tx | IL-1B inflam inh | DT40 TDP1 CPT | HT1080NT lethal
CCOC(=O)C1CCN(C(=O)COc2ccc(S(=O)(=O)N3CCOCC3)cc2C)CC1 | -14% | 8% | 8 | -20% | 0%
COc1ccc(-c2cc(C(=O)N/N=C/c3ccc(OC)c(COCC(F)(F)C(F)F)c3)c3ccccc3n2)c(OC)c1 | 5.8µM* | 2% | -9 | 5.8µM* | -2%
COc1ccc(-n2nnnc2SCC(=O)Nc2ccccc2N2CCOCC2)cc1OC | 16% | 0% | -10 | -24% | 3%
O=C(c1ccco1)N(CCO)Cc1cc2cc3c(cc2[nH]c1=O)OCO3 | -19% | 0% | 19 | 10% | 3%
O=C(NCc1ccccc1)c1ccc(NC(=O)N2CCSc3ncccc32)cc1 | -12% | x | x | -9% | x
COc1ccccc1C1c2ccc3ccccc3c2Oc2ncn(CCN(C)C)c(=N)c21 (stereo unspecified) | 16µM* | 8.2µM* | -98* | u | 10µM*
COc1ccc(C2=C(N3CCN(c4cccc(C)c4)C(C)C3)c3ccccc3C2=O)cc1 (stereo unspecified) | 26µM* | x | x | 21µM* | x
FC(F)(F)c1cc(-c2ccco2)nc(NCc2ccccc2)n1 | u | 1% | 1 | u | -1%
COCCCNc1nc2nonc2nc1N(C)CC1CCCN1C (stereo unspecified) | -6% | -7% | 1 | -17% | -4%
Cc1ncc2c(n1)-c1cc(F)ccc1SC2 | 1% | 13% | -4 | -5% | 13%
CCOc1ccccc1-c1nc(C(N)=O)c2[nH]c(=O)n(-c3ccc(F)cc3)c2n1 | -30% | 1% | 32 | -5% | 1%
O=C(Nc1ccccc1)Nc1nnc(-c2ccccc2)o1 | u | 11% | -102* | 29µM* | -5%
Oc1ccc2sc(-c3ccccc3O)c(-c3ccc(OCCN4CCCCC4)cc3)c2c1 | u | 16µM* | 104 | 21µM* | u
COc1ccc(Cl)cc1NC(=O)NCc1ccc2c(c1)OCO2 | 2% | -5% | 8 | -2% | 0%
COc1ccc(C(C)=O)cc1CC(=O)Nc1ccccc1-c1ccccc1 | -14% | -2% | 21 | u | -12%
CCCS(=O)(=O)c1nnnn1-c1cccc(OC)c1 | 5.2µM* | 6.3µM* | -67* | 3.7µM* | 10µM*
O=C(CCn1cccn1)N1CCCC(N2CCN(c3cccc(C(F)(F)F)c3)CC2)C1 (stereo unspecified) | 15µM* | 4% | 2 | u | 1%
CCOC(=O)c1c(C)[nH]c(C)c1C(=O)CSc1ncccn1 | -5% | -2% | 14 | 3% | 5%[9.24 µM]
CCOc1ccccc1Nc1cc(C)nc2ccc(C)cc12 | 21µM* | u | -96* | u | u
Cc1cc(N2CCN(C)CC2)nc2ccc(NC(=S)NCCCN3CCc4ccccc4C3)cc12 | u | 16µM* | -92* | u | 18µM*
O=C1SC(Nc2ccc(Cl)cc2)C(=O)N1Cc1ccccc1 (stereo unspecified) | u | x | x | -4% | x
CC(=O)N1CCc2c(sc3c2c(=O)n(-c2cc(Cl)ccc2C)c(=O)n3C)C1 | -9% | x | x | 0% | x
CC(Oc1ccc(Cl)cc1Cl)C(=O)NN=C1CCN(C)CC1 (stereo unspecified) | -24% | 6% | -18 | -13% | 3%
CCN(CC)c1ccc(/C=C/C(=O)C2C(=O)C=C(C)OC2=O)cc1 (stereo unspecified) | u | -5% | -16 | 12% | -15%
O=C(O)CN1C(=O)/C(=C\c2cn(-c3ccccc3)nc2-c2ccccc2)SC1=S | -18% | 0% | 11 | -27% | -5%
Cc1cc(OC(C)C)nc(NCc2ccccc2)n1 | 13µM* | u | 4 | u | u
Cc1cc(C)c2c(CC(=O)NCc3ccco3)coc2c1 | u | u | 21 | u | u
